Records with an inconclusive call do not appear. A call without a number means that no potency is given here. Calls of active or inactive are those of the source. Calls come from the whole dose curve.

The experiment concerns the target cAMP-dependent protein kinase catalytic subunit alpha (Homo sapiens) (UniProt P17612). Kind of experiment: Protein Kinase A (PKA-HiBiT) SDR gain of signal screen. Conditions: PKA-HiBiT structural dynamics response (SDR), luminescence gain of signal; series mostly up to 32.9 µM. The source says:
National Center for Advancing Translational Sciences (NCATS),
National Institute of Health (NIH), Maryland
Discovery and optimization of novel protein-binding ligands underlies many of the methods and applications of biology, drug discovery, clinical diagnostics, and environmental toxicology. Assays for detecting the interaction of, for example, a molecule with a macromolecular target also referred to here as the target of interest (TOI) is dependent on a compatible output technology. Depending on the nature and knowledge surrounding the TOI, whether a receptor, enzyme, regulatory subunit or scaffold, or a sequence-defined nucleic acid folded into a complex tertiary structure, assay strategies can vary widely.
Here we exploit ligand-biased changes in the structural dynamics of the target protein to control reporter alpha complementation allowing a non-competitive, non-functional, non-separation measure of ligand-target interaction.
Using a chemical library of >1,200 compounds enriched for scaffolds known to be associated with the inhibition of firefly luciferase (FLuc) activity (PubChem AIDs 2309) we first illustrate and compare the Structural Dynamics Response (SDR) assay vs. the standard functional FLuc enzyme assay (2). Secondly, we show the specificity and sensitivity of the SDR for the Abelson tyrosine kinase (ABL1) compared to the serine/threonine protein kinase A, using an enriched chemical library of 128 compounds selected, in part, for activity annotated with ABL1 kinase activity using the Pharos database (3).
(1) A. S. Dixon et al., NanoLuc Complementation Reporter Optimized for Accurate Measurement of Protein Interactions in Cells. ACS Chem Biol 11, 400-408 (2016).
Chemistry & Biology, 19, 1060 - 1072 (2012).
(3) K. J. Kelleher et al., Pharos 2023: an integrated resource for the understudied human proteome. Nucleic Acids Res 51, D1405-D1416 (2023).
PROTOCOL TABLE (as described by Inglese J, Shamu CE and Guy RK. 2007)
SEQUENCE No. (e.g., 1, 2, 3, etc.); […] (e.g., C. elegans, Compounds, Incubation, Read, etc.); VALUE and DESCRIPTION.
1. Reagent. Dispense 4 uL PKA-N-HiBiT enzyme per well at a final enzyme concentration of 10 nM in buffer into columns 2-48 of four replicate Greiner 1536-well white,solid bottom high base, medium plates per assay. Dispense respective buffer without enzyme at 4 uL/well in column 1 of assay plates using BioRaptr 2.
2. Compounds. Library compounds added at 23 nL/well by pin transfer. DMSO neutral control and H-89 positive control added at 25 nL/well, transfer by Mosquito dispenser.
3. Incubation. Incubate enzyme and compounds at room temperature for 30 min, protect from light.
4. Reagent. (SDR assay) Add 3 uL/well of Nano-Glo HiBiT reagent (Promega) to assay plates.
5. Incubation. (SDR assay) Incubate enzyme solution HiBiT reagent at room temperature for 10 min, protected from light.
6. Detector. (SDR assay) Luminescence measured using CCD-based camera (ViewLux) with settings as follows: Exposure, 1 sec; Gain, High; Speed, Slow; Binning, 2X.
(In general: The HiBiT peptide binds its large partner to form an active luciferase.)
For the compound `CCNC(=O)C[C@@H]1N=C(c2ccc(Cl)cc2)c2cc(OC)ccc2-n2c(C)nnc21`, the Potency entry was “inactive”.

With `N#Cc1cn([C@@H]2O[C@H](CO)[C@H](O)[C@@H]2O)c2ncnc(N)c12`, the Potency result is “inactive”.

Turning to `Cc1[nH]nc2ccc(-c3cncc(OC[C@@H](N)Cc4c[nH]c5ccccc45)c3)cc12`, the Potency was 197 nM (active).

With `O=C(NCCCNc1nc(Nc2ccc(N3CCOCC3)cc2)ncc1C1CC1)C1CCC1`, the Potency result is “inactive”.

Turning to `O=[N+]([O-])O[C@H]1CO[C@H]2[C@@H]1OC[C@H]2O[N+](=O)[O-]`, the Potency result is “inactive”.

As to `C/C(O)=C(\C#N)C(=O)Nc1cc(Br)ccc1Br`, the Potency entry is “inactive”.

Source of the values: PubChem BioAssay AID1963322 (National Center for Advancing Translational Sciences (NCATS), 2024).
